Drawing on PubChem BioAssay AID623970 (The Scripps Research Institute Molecular Screening Center, 2012), this text covers IC50 for six compounds.

Molecules are shown by their SMILES. Values joined by “and” are separate entries in the source; they are usually repeats but may differ in a detail not shown here. Equal values may be shown once. Values without a mark were called inactive. Active and inactive are the calls of the source. Cut-off read from the data, not from the text of the source: active = IC50 below about 90 µM; inactive = the rest.

The experiment can be described thus: DNA binding via SYBR dye displacement, late-stage follow-up, artefact control for HCV NS3 helicase inhibitor project, biochemical, fluorescence (AID 623970).
Broadly, the IC50 is the concentration needed to halve the response being measured. As for `Cc1ccc2nc(-c3ccc4nc(-c5ccc(NC(=O)c6ccc(Br)cc6)cc5)sc4c3)sc2c1S(=O)(=O)O`, the IC50 is 30 µM (active).

Regarding `Cc1ccc2nc(-c3ccc4nc(-c5ccc(NC(=O)c6cccc(C(F)(F)F)c6F)cc5)sc4c3)sc2c1S(=O)(=O)O`, the IC50 was above 100 µM.

Take `CCN(CC)c1ccc(-c2nc3ccc(-c4nc5ccc(C)c(S(=O)(=O)O)c5s4)cc3s2)cc1`: the half-inhibitory concentration (IC50) was 26 µM (active).

On to `Cc1ccc2nc(-c3ccc4nc(-c5ccc(NC(=O)c6ccc(NC(=O)OCC7c8ccccc8-c8ccccc87)cc6)cc5)sc4c3)sc2c1S(=O)(=O)O`, for which the IC50 was 6 µM (active).

For the compound `Cc1ccc2nc(-c3ccc4nc(-c5ccc(NC(=O)c6ccc7ccccc7c6)cc5)sc4c3)sc2c1S(=O)(=O)O`, the concentration for half-maximal inhibition (IC50) was 36 µM (active) and 25 µM (active).

`Cc1ccc2nc(-c3ccc(N)cc3)sc2c1S(=O)(=O)O`: the IC50 is above 100 µM.
